Data taken from PubChem BioAssay (Tox21).
Results filed as inconclusive are left out. Calls of active or inactive are those of the source. Calls follow the shape of the dose curve; as a rule, active = well fitted activation curve with a large enough effect in the repeat runs; inconclusive = weak or mixed curves; inactive = no such curve, though single readings can be large or run the other way.

biological target: Nuclear receptor subfamily 1 group I member 2 (Homo sapiens) (UniProt O75469); assay: CYP3A4 induction through human pregnane X receptor (PXR) by small molecules, qHTS assay (AID 1346984); conditions: DPX-2 HepG2 PXR, CYP3A4-luciferin luminescence, 24 h; series mostly up to 46.1 µM; activation: at the top concentration; also: nearly all actives have a fitted effect of over 40% in size
Outline: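 Luminescence readout: luciferase signal after One-Glo (30 min, room temperature), following 3 h at 37C with 3uM final Luciferin-IPA P450 substrate. Cells were DPX-2 (HepG2, PXR/CYP3A4-luc co-transfected) dosed for 24 h.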
% is scaled to controls: 0 for no effect and ±100 for the full control effect; potency is read from the fitted curve at half-maximal effect.

Row | Compound | activation | Potency
1 | CCOc1ccc2nc3cc(N)ccc3c(N)c2c1 | -35.9% (inactive) | 
2 | CC[C@@]1(O)C(=O)OCc2c1cc1n(c2=O)Cc2cc3c(CN(C)C)c(O)ccc3nc2-1 | -28.2% (inactive) | 
3 | O=C(Nc1ccc(Oc2ccc(Cl)cc2)c(Cl)c1)c1cc(I)cc(I)c1O |  | 22.4 µM (active)
4 | Cc1cccc(CN2CCN(C(c3ccccc3)c3ccc(Cl)cc3)CC2)c1 (stereo unspecified) | 10.8% [at 20.6 µM] (inactive) | 
5 | CC(=O)N1CCN(c2ccc(OC[C@H]3CO[C@](Cn4ccnc4)(c4ccc(Cl)cc4Cl)O3)cc2)CC1 | -20.4% (inactive) | 
6 | CCCC(=O)OC[C@@H](OC(=O)CCC)[C@@H](OC(=O)CCC)[C@H](Cn1c2nc(=O)[nH]c(=O)c-2nc2cc(C)c(C)cc21)OC(=O)CCC | -13.2% (inactive) | 
7 | CSc1ccc2c(c1)C(N1CCN(C)CC1)Cc1ccccc1S2 (stereo unspecified) |  | 25.1 µM (active)
8 | CCN(CC)CCCC(C)Nc1c2ccc(Cl)cc2nc2ccc(OC)cc12 (stereo unspecified) | 29% (inactive) | 
9 | C[C@@H]1C[C@H]2[C@@H]3CCC4=CC(=O)C=C[C@]4(C)[C@@]3(Cl)[C@@H](O)C[C@]2(C)[C@@]1(OC(=O)c1ccco1)C(=O)CCl | -24.2% [at 20.6 µM] (inactive) | 
10 | N/C(=N\N=C\c1ccc(Cl)cc1)N/N=C/c1ccc(Cl)cc1 | -8.78% (inactive) | 
11 | C[C@@H](NCCCc1cccc(C(F)(F)F)c1)c1cccc2ccccc12 | -19.2% (inactive) | 
